Results from PubChem BioAssay AID1508602 (The Scripps Research Institute Molecular Screening Center, 2020).
About 6,800 (1%) of roughly 650,000 compounds were called active. The sample holds actives, similar compounds and a random draw of the others, so the mix is not that of the screen. Rule as the data show it: active = activation above about 4.9%; inactive = the rest.

biological target: G-protein coupled receptor 151 (Homo sapiens) (UniProt Q8TDV0); experiment: activates the human receptor GPR151, primary screen, cell-based, PathHunter beta-arrestin, luminescence (AID 1508602); conditions: PathHunter beta-arrestin GPR151 cells, at 11.2 µM, active compounds read high;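 also: 0% = median of compound wells and 100% = cells with positive control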
Sequence (Q8TDV0 whole entry, looked up): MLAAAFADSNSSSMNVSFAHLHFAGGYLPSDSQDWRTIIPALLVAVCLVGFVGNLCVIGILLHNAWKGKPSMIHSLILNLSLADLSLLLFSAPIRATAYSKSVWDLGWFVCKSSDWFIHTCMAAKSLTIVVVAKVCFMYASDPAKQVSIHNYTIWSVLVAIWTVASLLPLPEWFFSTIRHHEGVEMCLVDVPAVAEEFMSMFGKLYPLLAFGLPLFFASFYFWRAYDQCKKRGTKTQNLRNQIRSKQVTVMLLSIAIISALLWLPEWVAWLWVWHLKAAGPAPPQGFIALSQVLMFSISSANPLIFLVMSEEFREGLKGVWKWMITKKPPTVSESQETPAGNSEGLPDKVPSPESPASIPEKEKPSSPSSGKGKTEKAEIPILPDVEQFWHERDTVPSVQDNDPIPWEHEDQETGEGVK

**Q.** With COc1ccc(CON2C(=O)c3ccccc3C2=O)cc1Cl as the compound, how does the activation read?
**A.** Its activation is -1.06% (inactive).

**Q.** For Cc1cc(=O)[nH]c(NCCC(=O)O)n1, which activation is on record?
**A.** The activation was 0.811% (inactive).

**Q.** With O=C(NCCN1CCOCC1)C(=O)NCC1OCCCN1S(=O)(=O)c1ccccc1 (stereo unspecified) as the compound, how does the activation read?
**A.** Its activation is -0.042% (inactive).

**Q.** Which activation does the source give for COc1cccc(NC(=O)c2cc([N+](=O)[O-])ccc2NC(=O)CNCc2cccnc2)c1 here?
**A.** Its activation is -1.03% (inactive).

**Q.** Which activation does the source give for CCN(CC)c1nc(Nc2ccccc2)nc(Nc2ccc(NC(C)=O)cc2)n1 here?
**A.** The activation was -0.926% (inactive).

**Q.** For O=C(CN(CC1CCCO1)C(=O)CNS(=O)(=O)c1ccccc1)NC1CCCCC1 (stereo unspecified), which activation is on record?
**A.** Its activation is 0.636% (inactive).

**Q.** How did the activation turn out when C[C@@H](c1ccccc1)N1C(=O)[C@H]2[C@H]3[C@H](O)C=CC(=O)[C@@H]3CC[C@H]2C1=O was run?
**A.** The activation was -1.71% (inactive).

**Q.** Cc1nn(C)c(C)c1-c1nc2ncnc(NCCO)c2[nH]1 was tested. Which activation did it give?
**A.** The activation was 7.4% (active).

**Q.** For Cc1ccc(NC(=O)CSc2nnc3sc4ccccc4n23)cc1, which activation is on record?
**A.** The activation was -0.639% (inactive).

**Q.** With Cc1ccc2nc(SCc3ccccc3)nc(=O)n2c1 as the compound, how does the activation read?
**A.** Its activation is 1.52% (inactive).

**Q.** C=CCn1c(SCC(=O)NCc2ccco2)nc2sc3c(c2c1=O)CCC(C)C3 (stereo unspecified) was tested. Which activation did it give?
**A.** The activation was -1.7% (inactive).

**Q.** For CC1(c2ccc3ccccc3c2)NC(=O)N(CC(N)=O)C1=O (stereo unspecified), which activation is on record?
**A.** The activation was -0.0365% (inactive).

**Q.** How did the activation turn out when COc1cccc(N(C(=O)c2csnn2)C(C(=O)NC(C)(C)C)c2ccc(F)cc2)c1 (stereo unspecified) was run?
**A.** The activation was 0.396% (inactive).

**Q.** For COc1cc(OC)cc(-c2nc(-c3ccccc3)c(-c3cccs3)[nH]2)c1, which activation is on record?
**A.** Its activation is 0.0508% (inactive).

**Q.** O=C(NCCc1ccccn1)c1cn2ccsc2n1 was tested. Which activation did it give?
**A.** Its activation is 0.225% (inactive).

**Q.** With c1ccc(-n2nnnc2NC2CCCCCC2)cc1 as the compound, how does the activation read?
**A.** Its activation is -0.96% (inactive).

**Q.** For CCOC(=O)C1=CN(C)C=C(C(=O)OCC)C1c1ccc(OC)cc1, which activation is on record?
**A.** The activation was 5.01% (active).

**Q.** Which activation does the source give for COc1ccccc1NC(=O)Nc1ccnn1C1CCN(C(=O)CCc2ccccc2)CC1 here?
**A.** The activation was 0.323% (inactive).

**Q.** For Cc1ccc(C2=NC(c3cc(Br)ccc3F)NC(c3cc(Cl)ccc3O)C2)cc1 (stereo unspecified), which activation is on record?
**A.** Its activation is 10.7% (active).

**Q.** O=C(COc1ccc(S(=O)(=O)NCCc2ccccc2)cc1)NC1CC1 was tested. Which activation did it give?
**A.** The activation was 5.83% (active).

**Q.** For Cc1[nH]c2ccccc2c1C(=O)CN1CCN(c2ccccc2)CC1, which activation is on record?
**A.** The activation was -0.808% (inactive).

**Q.** For O=C(NCc1ccc(F)cc1)c1nn2c(C(F)(F)F)cc(-c3cccs3)nc2c1Cl, which activation is on record?
**A.** The activation was 0.443% (inactive).

**Q.** With O=C(Nc1ccccc1)c1cnc(NCCN2CCOCC2)s1 as the compound, how does the activation read?
**A.** Its activation is -2.52% (inactive).

**Q.** With O=C(CCN1CCN(C/C=C/c2ccccc2)CC1)Nc1ccc(Br)cc1 as the compound, how does the activation read?
**A.** Its activation is 1.05% (inactive).

**Q.** COC(=O)NCCOc1ccc(C(C)(C)C)cc1 was tested. Which activation did it give?
**A.** The activation was 0.726% (inactive).

**Q.** With CCOC(=O)N1CCC(NC(=O)c2ccc(N3CC4CC(C3)c3cccc(=O)n3C4)c(NC(=O)c3ccc(OC)cc3)c2)CC1 (stereo unspecified) as the compound, how does the activation read?
**A.** Its activation is -1.15% (inactive).
